# Measured values as given in the supplement of paper PMC12067093, “Discovery and optimisation of a covalent ligand for TRIM25 and its application to targeted protein ubiquitination” (Chemical Science, 2025).
# About 21,000 targets were measured; listed, in parts, are those with the largest changes and a random draw of the rest.
# Biological target: PYCR1_P32322_95_HIVVSCAAGVTISSIEK (UniProt P32322)
# Assay: probe-labelled cysteine peptide fold change vs DMSO (competition) (log2 fold change); higher = less target engagement (more negative = stronger competition)
# Conditions: THP-1, incubation time: 4 h
# 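Also: competitive chemoproteomic profiling in live THP-1 cells with an iodoacetamide desthiobiotin (IA-DTB) probe, comparing probe-labelled peptide intensities in compound-treated cells against DMSO-treated controls.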
smiles,measurement,setting,value
CC1Cc2ccccc2N1C(=O)C1CCCN(C(=O)CCl)C1 (mixture of isomers) [TRIM25 ligand 11 (diastereomer mixture)],probe-labelled cysteine peptide fold change,10 µM,0.0152
same,probe-labelled cysteine peptide fold change,50 µM,0.0688
